From PubChem BioAssay (Tox21)
Records with an inconclusive call do not appear. The source made the active and inactive calls. Unless noted, the call rests on the fitted dose curve; in most records, active means well fitted curve in the direction sought with a large enough effect in the repeat runs; inconclusive means weak or mixed curves; inactive means no such curve, though single readings can be large; an effect the other way counts as inactive or inconclusive.

Assays:
[1] = qHTS assay to identify small molecule agonists of the hypoxia (HIF-1) signaling pathway - cell viability counter screen (AID 1224844; calls by dose curve; further: nearly all actives have a fitted effect of over 50% in size)
In short: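 In this counter screen, HRE-bla ME-180 cell viability after 17 hrs of compound exposure at 37C was read by CellTiter-Glo luminescence, multiplexed with the beta-lactamase reporter measurement.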

[2] = qHTS assay to identify small molecule agonists of H2AX (AID 1224845; active means well fitted activation curve with a large enough effect in the signal ratio in the repeat runs, not every such curve was filed as active; the % refers to the signal ratio)
In short: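 Wild-type CHO-K1 cells plated overnight, then exposed 3 hr at 37C to compounds at 15 concentrations (0.76% DMSO). Lysed, then HTRF anti-pH2AX(S139)-cryptate/anti-H2AX-d2 detection after 24 hr at room temperature; emissions 665 and 620 nm.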

[3] = qHTS assay to identify small molecule agonists of the hypoxia (HIF-1) signaling pathway (AID 1224846; active means well fitted activation curve with a large enough effect in the signal ratio in the repeat runs, not every such curve was filed as active; the % refers to the signal ratio)
In short: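 ME-180 HRE-bla reporter cells; compounds in DMSO, 17 h at 37C; read-out beta-lactamase via CCF4-AM FRET.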

[4] = qHTS assay to identify small molecule agonists of H2AX - cell viability counter screen (AID 1224847; calls by dose curve; further: top concentration of the series differs between compounds; nearly all actives have a fitted effect of over 30% in size)
In short: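 Read-out: CellTiter-Glo luminescence, 30 min RT. Cells: wild-type CHO-K1, 1000/well, 10% FBS, plated overnight at 37C. Treatment: 15 concentrations, 3 hr, 37C, 0.76% DMSO.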

[5] = qHTS assay to identify small molecule antagonists of the estrogen related receptor (ERR) signaling pathway from Tox21 library (AID 1224848); further: nearly all actives have a fitted effect of over 50% in size
In short: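 Tox21 10K compounds in DMSO tested for ERR pathway antagonism in NTP's ERR cell line; 18 h, 37 C exposure; ONE-Glo luminescence.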

[6] = qHTS assay to identify small molecule agonists of the estrogen related receptor (ERR) signaling pathway from Tox21 library (AID 1224849; calls by dose curve; further: nearly all actives have a fitted effect of over 15% in size); conditions: ERR reporter cell line, ONE-Glo luciferase, 18 h; at 92.4 µM (top of the series) unless noted
In short: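 Luciferase activity in ERR pathway reporter cells served as the agonist readout; exposure lasted 18 h at 37 C, with ONE-Glo detection after 30 min at room temperature.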

[7] = qHTS RealTime-Glo MT Cell Viability Assay in HepG2 cells - 24 hour (AID 1224867); further: nearly all actives have a fitted effect of over 50% in size
In short: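 HepG2 cells were seeded at 600 cells/well together with NanoLuc luciferase and a cell-permeant prosubstrate, preincubated 5 h at 37 C/5% CO2, then pin-dosed with compounds in DMSO. Nonlytic luminescence from viable cells was read at each time point.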

[8] = qHTS RealTime-Glo MT Cell Viability Assay in HEK293 cells - 32 hour (AID 1224868); further: top concentration of the series differs between compounds; nearly all actives have a fitted effect of over 50% in size
In short: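 HEK293 cells were seeded at 600 cells/well together with NanoLuc luciferase and cell-permeant prosubstrate, preincubated 5 h at 37 C/5% CO2, then given compound in DMSO by pintool. Luminescence from viable-cell prosubstrate reduction was read repeatedly over 40 h.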

[9] = A CellTox Green Cytotoxicity Assay to monitor cytotoxicity in HEK293 cells - 0 hour (AID 1224869); further: nearly all actives have a fitted effect of over 50% in size
In short: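 Real-time, in one plate: 600 HEK293 cells/well with dead-cell DNA dye, pinned compound after 5 h, 37 C incubation over 40 h; viable cells give no appreciable fluorescence.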

[10] = qHTS RealTime-Glo MT Cell Viability Assay in HepG2 cells - 40 hour (AID 1224870); further: nearly all actives have a fitted effect of over 50% in size
In short: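 HepG2 cells mixed with RealTime-Glo MT reagents (NanoLuc plus cell-permeant prosubstrate) were seeded at 600 cells/well, incubated 5 h at 37 C/5% CO2, then pinned with compounds in DMSO; nonlytic luminescence tracked viability during 40 h treatment.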
On the % scale 0 is the no-effect control and ±100 the full control effect.

CS(=O)(=O)c1ccc(C(=O)C2C(=O)CCCC2=O)c(Cl)c1COCC(F)(F)F
inactive: Potency [1] | outcome [2] | outcome [3] | Potency [4] | Potency [5] | activity change, positive = activation [6] -5.95% | Potency [7] | Potency [8] | outcome [9]

Clc1nc(Cl)nc(Nc2ccccc2Cl)n1
inactive: Potency [1] | outcome [2] | outcome [3] | Potency [4] | Potency [5] | activity change, positive = activation [6] 2.23% | Potency [7] | outcome [9]

Cn1c(CCCC(=O)O)nc2cc(N(CCCl)CCCl)ccc21
inactive: Potency [1] | outcome [2] | outcome [3] | Potency [4] | Potency [5] | activity change, positive = activation [6] -8.11% [at 42.5 µM] | Potency [7] | Potency [8] | outcome [9] | Potency [10]

Cl/C=C/CCl
inactive: Potency [1] | outcome [2] | outcome [3] | Potency [4] | Potency [5] | activity change, positive = activation [6] 5.39% | Potency [7] | Potency [8] | outcome [9] | Potency [10]

CCC(CC)(CNC(=O)CCCO)c1cccc(OC)c1
inactive: Potency [1] | outcome [2] | outcome [3] | Potency [4] | Potency [5] | activity change, positive = activation [6] 4.37% [at 42.5 µM] | Potency [7] | Potency [8] | outcome [9]

NC(=O)CS(=O)C(c1ccccc1)c1ccccc1 (stereo not given)
inactive: Potency [1] | outcome [2] | outcome [3] | Potency [4] | Potency [5] | activity change, positive = activation [6] 9.38% [at 42.5 µM] | Potency [7] | Potency [8] | outcome [9] | Potency [10]

O=C(Cl)OCc1ccccc1
inactive: Potency [1] | outcome [2] | outcome [3] | Potency [4] | Potency [5] | activity change, positive = activation [6] 6.05% | Potency [7] | Potency [8] | outcome [9] | Potency [10]

CCC1(c2ccccc2)C(=O)N(COC)C(=O)N(COC)C1=O
inactive: Potency [1] | outcome [2] | outcome [3] | Potency [4] | Potency [5] | activity change, positive = activation [6] 4.72% [at 42.5 µM] | Potency [7] | Potency [8]

N#CN=C1SCCN1Cc1ccc(Cl)nc1
inactive: Potency [1] | outcome [2] | outcome [3] | Potency [4] | Potency [5] | activity change, positive = activation [6] 7.53% | Potency [7] | Potency [8] | outcome [9] | Potency [10]

CCCOC(=O)c1cncn1C(C)c1ccccc1 (stereo not given)
inactive: Potency [1] | outcome [2] | outcome [3] | Potency [4] | Potency [5] | activity change, positive = activation [6] 0.709% [at 42.5 µM] | Potency [7] | Potency [8] | outcome [9] | Potency [10]

CN(C)CCN(C)C
inactive: Potency [1] | outcome [2] | outcome [3] | Potency [4] | Potency [5] | activity change, positive = activation [6] 9.25% | Potency [7] | Potency [8] | outcome [9]

O=CCCl
inactive: Potency [1] | outcome [2] | outcome [3] | Potency [4] | Potency [7] | Potency [8]

O=C(Cl)/C=C/C(=O)Cl
inactive: Potency [1] | outcome [2] | outcome [3] | Potency [4] | Potency [5] | activity change, positive = activation [6] -12% | Potency [7] | outcome [9] | Potency [10]

N=C(N)[Se]
inactive: Potency [1] | outcome [2] | outcome [3] | Potency [4] | Potency [7] | Potency [8] | outcome [9]

CNC(=O)NC(O)C(Cl)(Cl)Cl (stereo not given)
inactive: Potency [1] | outcome [2] | outcome [3] | Potency [4] | Potency [7] | Potency [8] | outcome [9]

CCCC(C)(COC(N)=O)COC(N)=O
inactive: Potency [1] | outcome [2] | outcome [3] | Potency [4] | Potency [5] | activity change, positive = activation [6] 0.442% | Potency [8] | outcome [9] | Potency [10]

NNCc1ccccc1
inactive: Potency [1] | outcome [2] | outcome [3] | Potency [4] | Potency [7] | Potency [8] | outcome [9]

C=CC(=O)OCCN(C)C
inactive: Potency [1] | outcome [2] | outcome [3] | Potency [4] | Potency [5] | activity change, positive = activation [6] 3.26% | Potency [7] | outcome [9] | Potency [10]

CCC(=O)c1ccc(Cl)cc1
inactive: Potency [1] | outcome [2] | outcome [3] | Potency [4] | Potency [5] | activity change, positive = activation [6] 6.34% | Potency [7] | outcome [9] | Potency [10]

CC(C)(C1CCC(O)CC1)C1CCC(O)CC1 (stereo not given)
inactive: Potency [1] | outcome [2] | outcome [3] | Potency [4] | Potency [7] | Potency [8]

COC(=O)c1ccccc1CS(=O)(=O)NC(=O)Nc1nc(OC)cc(OC)n1
inactive: Potency [1] | outcome [2] | outcome [3] | Potency [4] | Potency [5] | activity change, positive = activation [6] -0.138% | outcome [9] | Potency [10]

CNC(=O)Oc1ccccc1C(C)C
inactive: Potency [1] | outcome [2] | outcome [3] | Potency [4] | Potency [5] | activity change, positive = activation [6] 1.9% | Potency [7] | outcome [9]

OCC(Cl)CCl (stereo not given)
inactive: Potency [1] | outcome [2] | outcome [3] | Potency [4] | Potency [7] | Potency [8] | outcome [9]

C[C@]12C=CC(=O)C=C1CC[C@@H]1[C@@H]2CC[C@@]2(C)[C@H]1CC[C@]2(C)O
inactive: Potency [1] | outcome [2] | outcome [3] | Potency [4] | activity change, positive = activation [6] -17.6% [at 42.5 µM] | Potency [7] | Potency [8] | outcome [9] | Potency [10]

Cc1cccc2sc3nncn3c12
inactive: Potency [1] | outcome [2] | outcome [3] | Potency [4] | Potency [7] | Potency [8] | outcome [9]

CCc1ccc(C2CCNCC2)cc1
inactive: Potency [1] | outcome [2] | outcome [3] | Potency [4] | Potency [7] | Potency [8]

CC(Cl)(Cl)Cl
inactive: Potency [1] | outcome [2] | outcome [3] | Potency [4] | Potency [5] | activity change, positive = activation [6] 4% | Potency [8] | Potency [10]
